Key:
[1] = biological target: T1, Tyrosine-protein kinase ITK/TSK (Homo sapiens) (UniProt Q08881); conditions: at 10 µM
T1 sequence (whole entry): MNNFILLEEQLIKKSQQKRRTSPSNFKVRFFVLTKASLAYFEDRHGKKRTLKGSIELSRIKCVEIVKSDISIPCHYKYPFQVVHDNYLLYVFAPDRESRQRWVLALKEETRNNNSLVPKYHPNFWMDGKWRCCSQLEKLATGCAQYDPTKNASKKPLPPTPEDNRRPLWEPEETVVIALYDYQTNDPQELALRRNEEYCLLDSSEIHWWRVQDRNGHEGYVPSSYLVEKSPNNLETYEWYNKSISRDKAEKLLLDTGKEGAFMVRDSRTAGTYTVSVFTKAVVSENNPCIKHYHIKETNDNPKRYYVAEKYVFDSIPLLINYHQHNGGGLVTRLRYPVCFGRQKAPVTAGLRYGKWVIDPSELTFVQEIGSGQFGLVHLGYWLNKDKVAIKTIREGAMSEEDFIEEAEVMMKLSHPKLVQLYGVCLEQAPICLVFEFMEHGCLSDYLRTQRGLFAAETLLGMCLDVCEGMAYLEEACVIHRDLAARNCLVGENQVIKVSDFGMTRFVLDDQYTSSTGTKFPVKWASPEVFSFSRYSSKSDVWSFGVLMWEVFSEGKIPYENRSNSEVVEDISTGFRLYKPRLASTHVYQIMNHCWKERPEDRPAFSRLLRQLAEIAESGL

[2] = biological target: Tyrosine-protein kinase JAK2 (Homo sapiens) (UniProt O60674); conditions: at 1 µM
[3] = biological target: Tyrosine-protein kinase JAK2 (Homo sapiens) (UniProt O60674); conditions: at 10 µM
[4] = biological target: T2, Tyrosine-protein kinase JAK3 (Homo sapiens) (UniProt P52333); conditions: at 1 µM
T2 sequence (whole entry): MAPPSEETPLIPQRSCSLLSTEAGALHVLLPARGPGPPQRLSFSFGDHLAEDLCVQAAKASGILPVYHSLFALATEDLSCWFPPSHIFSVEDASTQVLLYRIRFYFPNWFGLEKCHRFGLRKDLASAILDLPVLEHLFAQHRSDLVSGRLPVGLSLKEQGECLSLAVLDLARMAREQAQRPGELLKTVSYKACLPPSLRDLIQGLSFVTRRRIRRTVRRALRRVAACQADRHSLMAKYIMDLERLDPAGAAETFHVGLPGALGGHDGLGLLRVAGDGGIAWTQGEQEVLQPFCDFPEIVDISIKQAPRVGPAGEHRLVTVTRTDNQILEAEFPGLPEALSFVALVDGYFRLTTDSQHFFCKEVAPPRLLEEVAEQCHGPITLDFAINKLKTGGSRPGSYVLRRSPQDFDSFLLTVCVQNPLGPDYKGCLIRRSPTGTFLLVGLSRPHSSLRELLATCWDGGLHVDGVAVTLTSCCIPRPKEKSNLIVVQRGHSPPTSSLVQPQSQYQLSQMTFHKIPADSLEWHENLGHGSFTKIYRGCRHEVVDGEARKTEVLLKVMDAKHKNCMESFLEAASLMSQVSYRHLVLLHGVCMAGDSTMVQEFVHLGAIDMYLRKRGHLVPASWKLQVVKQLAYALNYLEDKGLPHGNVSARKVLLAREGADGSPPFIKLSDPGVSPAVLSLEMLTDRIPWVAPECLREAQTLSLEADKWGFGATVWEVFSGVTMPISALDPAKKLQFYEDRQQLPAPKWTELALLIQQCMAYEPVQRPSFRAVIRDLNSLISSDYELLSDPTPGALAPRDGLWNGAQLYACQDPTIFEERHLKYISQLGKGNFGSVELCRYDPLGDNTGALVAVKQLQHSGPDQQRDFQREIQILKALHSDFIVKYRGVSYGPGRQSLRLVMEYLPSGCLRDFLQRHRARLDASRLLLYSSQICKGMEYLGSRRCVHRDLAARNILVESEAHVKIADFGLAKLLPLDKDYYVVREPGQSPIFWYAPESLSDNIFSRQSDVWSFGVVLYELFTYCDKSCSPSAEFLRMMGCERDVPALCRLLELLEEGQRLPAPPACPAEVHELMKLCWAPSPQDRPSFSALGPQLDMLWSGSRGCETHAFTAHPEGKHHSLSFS

[5] = biological target: T2, Tyrosine-protein kinase JAK3 (Homo sapiens); conditions: at 10 µM
[6] = biological target: Mitogen-activated protein kinase 8 (Homo sapiens) (UniProt P45983); conditions: at 1 µM
[7] = biological target: Mitogen-activated protein kinase 8 (Homo sapiens) (UniProt P45983); conditions: at 10 µM
[8] = biological target: Mitogen-activated protein kinase 9 (Homo sapiens) (UniProt P45984); conditions: at 1 µM
[9] = biological target: Mitogen-activated protein kinase 9 (Homo sapiens) (UniProt P45984); conditions: at 10 µM
[10] = biological target: Mitogen-activated protein kinase 10 (Homo sapiens) (UniProt P53779); conditions: at 1 µM
[11] = biological target: Mitogen-activated protein kinase 10 (Homo sapiens) (UniProt P53779); conditions: at 10 µM
[12] = biological target: Vascular endothelial growth factor receptor 2 (Homo sapiens) (UniProt P35968); conditions: at 1 µM
[13] = biological target: Vascular endothelial growth factor receptor 2 (Homo sapiens) (UniProt P35968); conditions: at 10 µM
[14] = biological target: LIM domain kinase 1 (Homo sapiens) (UniProt P53667); conditions: at 1 µM
[15] = biological target: LIM domain kinase 1 (Homo sapiens) (UniProt P53667); conditions: at 10 µM
[16] = biological target: T3, Serine/threonine-protein kinase STK11 (Homo sapiens) (UniProt Q15831); conditions: at 1 µM
T3 sequence (whole entry): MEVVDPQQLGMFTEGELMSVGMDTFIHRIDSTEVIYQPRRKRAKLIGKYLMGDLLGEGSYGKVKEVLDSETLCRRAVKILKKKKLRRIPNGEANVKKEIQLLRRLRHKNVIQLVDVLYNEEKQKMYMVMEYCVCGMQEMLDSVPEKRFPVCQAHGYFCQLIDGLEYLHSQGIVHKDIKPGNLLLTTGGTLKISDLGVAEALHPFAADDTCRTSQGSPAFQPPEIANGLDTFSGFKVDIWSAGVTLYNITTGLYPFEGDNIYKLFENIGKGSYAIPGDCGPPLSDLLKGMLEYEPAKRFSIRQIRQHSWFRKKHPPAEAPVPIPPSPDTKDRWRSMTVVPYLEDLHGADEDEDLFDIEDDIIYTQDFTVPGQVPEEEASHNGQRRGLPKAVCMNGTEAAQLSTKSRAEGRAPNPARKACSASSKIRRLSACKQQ

[17] = biological target: T3, Serine/threonine-protein kinase STK11 (Homo sapiens); conditions: at 10 µM
[18] = biological target: Serine/threonine-protein kinase 10 (Homo sapiens) (UniProt O94804); conditions: at 1 µM
[19] = biological target: Serine/threonine-protein kinase 10 (Homo sapiens) (UniProt O94804); conditions: at 10 µM
[20] = biological target: Tyrosine-protein kinase Lck (Homo sapiens) (UniProt P06239); conditions: at 1 µM
Chain of Tyrosine-protein kinase Lck (Homo sapiens) (P06239 2-509 limits assumed): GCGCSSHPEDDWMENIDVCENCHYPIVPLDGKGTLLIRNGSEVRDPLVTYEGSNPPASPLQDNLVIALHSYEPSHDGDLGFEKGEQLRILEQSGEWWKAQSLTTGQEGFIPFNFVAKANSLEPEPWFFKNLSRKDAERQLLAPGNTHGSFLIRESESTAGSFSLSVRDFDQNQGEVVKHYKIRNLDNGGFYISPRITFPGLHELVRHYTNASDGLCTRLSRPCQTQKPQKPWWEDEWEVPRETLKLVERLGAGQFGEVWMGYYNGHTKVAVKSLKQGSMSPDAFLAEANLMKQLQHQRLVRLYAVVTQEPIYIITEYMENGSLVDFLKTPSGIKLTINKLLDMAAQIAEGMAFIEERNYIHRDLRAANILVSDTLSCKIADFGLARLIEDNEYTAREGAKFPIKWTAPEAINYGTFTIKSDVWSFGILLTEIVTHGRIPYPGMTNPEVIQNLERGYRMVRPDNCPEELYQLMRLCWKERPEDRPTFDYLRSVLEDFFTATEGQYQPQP

Chain of Serine/threonine-protein kinase 10 (Homo sapiens) (O94804 whole entry, looked up): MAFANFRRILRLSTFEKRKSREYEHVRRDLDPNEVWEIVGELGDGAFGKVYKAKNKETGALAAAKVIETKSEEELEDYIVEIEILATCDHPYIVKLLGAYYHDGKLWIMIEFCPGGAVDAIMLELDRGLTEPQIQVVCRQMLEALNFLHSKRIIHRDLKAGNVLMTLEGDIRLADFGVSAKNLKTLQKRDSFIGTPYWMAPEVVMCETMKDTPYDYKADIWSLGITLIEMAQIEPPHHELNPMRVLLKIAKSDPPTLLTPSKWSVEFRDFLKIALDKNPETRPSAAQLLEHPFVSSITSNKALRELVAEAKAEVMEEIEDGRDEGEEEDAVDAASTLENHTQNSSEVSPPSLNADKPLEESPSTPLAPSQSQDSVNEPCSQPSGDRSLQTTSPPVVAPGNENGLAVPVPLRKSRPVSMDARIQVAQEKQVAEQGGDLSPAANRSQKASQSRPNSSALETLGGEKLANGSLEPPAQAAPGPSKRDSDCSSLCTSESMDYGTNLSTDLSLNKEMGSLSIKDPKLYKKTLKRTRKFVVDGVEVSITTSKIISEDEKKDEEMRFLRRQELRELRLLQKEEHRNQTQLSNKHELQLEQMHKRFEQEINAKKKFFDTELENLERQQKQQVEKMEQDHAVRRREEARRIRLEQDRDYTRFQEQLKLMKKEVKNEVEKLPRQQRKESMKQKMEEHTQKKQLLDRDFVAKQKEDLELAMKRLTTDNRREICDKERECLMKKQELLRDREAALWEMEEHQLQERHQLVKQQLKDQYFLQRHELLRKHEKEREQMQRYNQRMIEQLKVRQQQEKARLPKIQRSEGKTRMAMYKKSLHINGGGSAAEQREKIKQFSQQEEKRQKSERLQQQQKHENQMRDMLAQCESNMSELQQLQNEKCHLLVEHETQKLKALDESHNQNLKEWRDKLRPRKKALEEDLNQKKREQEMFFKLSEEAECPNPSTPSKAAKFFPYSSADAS
Chain of Vascular endothelial growth factor receptor 2 (Homo sapiens) (P35968 whole entry, the tested form may be a part): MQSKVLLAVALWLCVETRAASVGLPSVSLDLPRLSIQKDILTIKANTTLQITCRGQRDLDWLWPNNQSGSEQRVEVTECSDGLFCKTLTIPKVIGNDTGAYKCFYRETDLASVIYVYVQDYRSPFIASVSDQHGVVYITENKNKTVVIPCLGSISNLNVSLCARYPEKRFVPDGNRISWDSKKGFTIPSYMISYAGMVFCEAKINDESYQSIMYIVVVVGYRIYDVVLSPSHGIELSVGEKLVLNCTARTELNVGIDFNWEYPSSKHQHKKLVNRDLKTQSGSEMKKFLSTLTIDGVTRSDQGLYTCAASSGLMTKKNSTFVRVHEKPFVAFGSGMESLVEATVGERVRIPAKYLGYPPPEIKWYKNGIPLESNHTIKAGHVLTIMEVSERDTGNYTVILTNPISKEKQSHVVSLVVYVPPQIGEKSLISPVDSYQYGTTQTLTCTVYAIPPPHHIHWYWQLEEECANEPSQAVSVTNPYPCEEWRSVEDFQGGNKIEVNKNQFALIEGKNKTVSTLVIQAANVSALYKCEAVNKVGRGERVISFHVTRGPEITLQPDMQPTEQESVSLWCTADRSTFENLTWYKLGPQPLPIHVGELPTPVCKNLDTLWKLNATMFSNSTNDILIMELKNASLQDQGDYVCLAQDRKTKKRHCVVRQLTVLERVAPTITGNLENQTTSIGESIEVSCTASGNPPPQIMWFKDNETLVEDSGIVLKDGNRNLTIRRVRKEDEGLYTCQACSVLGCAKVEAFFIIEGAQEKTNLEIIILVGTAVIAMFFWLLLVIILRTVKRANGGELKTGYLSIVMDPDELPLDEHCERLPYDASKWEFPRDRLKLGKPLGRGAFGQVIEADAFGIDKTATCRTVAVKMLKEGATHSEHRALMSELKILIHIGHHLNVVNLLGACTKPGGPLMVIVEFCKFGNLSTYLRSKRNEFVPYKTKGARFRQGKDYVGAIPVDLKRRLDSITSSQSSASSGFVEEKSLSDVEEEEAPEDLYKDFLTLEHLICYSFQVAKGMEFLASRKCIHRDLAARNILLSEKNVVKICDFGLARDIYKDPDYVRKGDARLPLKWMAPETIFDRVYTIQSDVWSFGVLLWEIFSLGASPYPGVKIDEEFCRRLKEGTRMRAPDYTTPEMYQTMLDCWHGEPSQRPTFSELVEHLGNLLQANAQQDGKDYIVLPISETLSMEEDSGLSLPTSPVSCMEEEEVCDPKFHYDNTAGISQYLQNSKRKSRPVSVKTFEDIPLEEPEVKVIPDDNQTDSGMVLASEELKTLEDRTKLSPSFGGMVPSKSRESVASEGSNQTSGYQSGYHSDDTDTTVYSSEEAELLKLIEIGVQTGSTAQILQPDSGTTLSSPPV
Chain of Mitogen-activated protein kinase 10 (Homo sapiens) (P53779 whole entry): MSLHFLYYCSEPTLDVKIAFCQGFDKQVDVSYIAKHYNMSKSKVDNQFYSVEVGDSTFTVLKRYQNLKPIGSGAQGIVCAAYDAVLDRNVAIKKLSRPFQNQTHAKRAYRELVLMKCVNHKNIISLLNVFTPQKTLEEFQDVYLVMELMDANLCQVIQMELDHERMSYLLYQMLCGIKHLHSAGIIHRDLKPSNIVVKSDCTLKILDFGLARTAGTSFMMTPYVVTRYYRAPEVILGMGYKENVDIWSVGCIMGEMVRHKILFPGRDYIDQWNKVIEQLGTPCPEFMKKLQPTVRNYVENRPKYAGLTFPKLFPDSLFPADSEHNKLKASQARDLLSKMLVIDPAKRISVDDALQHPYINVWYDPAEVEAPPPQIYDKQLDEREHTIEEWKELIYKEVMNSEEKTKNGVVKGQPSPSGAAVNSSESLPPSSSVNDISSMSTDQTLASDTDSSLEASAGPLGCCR
Chain of Mitogen-activated protein kinase 8 (Homo sapiens) (P45983 whole entry): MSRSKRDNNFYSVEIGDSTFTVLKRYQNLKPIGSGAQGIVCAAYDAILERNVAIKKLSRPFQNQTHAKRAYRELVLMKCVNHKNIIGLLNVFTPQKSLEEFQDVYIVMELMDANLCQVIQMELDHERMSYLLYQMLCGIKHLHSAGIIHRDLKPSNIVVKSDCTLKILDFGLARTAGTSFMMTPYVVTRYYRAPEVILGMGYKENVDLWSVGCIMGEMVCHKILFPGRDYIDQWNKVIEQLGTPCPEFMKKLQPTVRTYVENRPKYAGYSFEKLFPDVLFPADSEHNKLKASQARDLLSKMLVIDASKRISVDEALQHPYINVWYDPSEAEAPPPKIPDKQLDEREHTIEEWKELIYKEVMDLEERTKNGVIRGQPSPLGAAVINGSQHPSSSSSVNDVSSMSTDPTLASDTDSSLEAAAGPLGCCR
Chain of Mitogen-activated protein kinase 9 (Homo sapiens) (P45984 whole entry, looked up): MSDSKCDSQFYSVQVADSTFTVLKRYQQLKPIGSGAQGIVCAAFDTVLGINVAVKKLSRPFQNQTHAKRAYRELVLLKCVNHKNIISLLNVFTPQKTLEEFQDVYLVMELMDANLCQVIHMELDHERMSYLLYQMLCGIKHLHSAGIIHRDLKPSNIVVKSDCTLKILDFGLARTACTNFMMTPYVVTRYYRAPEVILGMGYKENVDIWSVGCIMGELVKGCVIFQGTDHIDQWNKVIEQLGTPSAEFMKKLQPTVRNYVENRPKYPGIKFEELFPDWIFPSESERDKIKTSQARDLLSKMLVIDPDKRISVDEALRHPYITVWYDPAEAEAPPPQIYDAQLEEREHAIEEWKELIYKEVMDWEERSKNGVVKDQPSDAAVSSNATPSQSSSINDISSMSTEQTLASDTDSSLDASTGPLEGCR
Chain of LIM domain kinase 1 (Homo sapiens) (P53667 whole entry, looked up, the tested form may be a part): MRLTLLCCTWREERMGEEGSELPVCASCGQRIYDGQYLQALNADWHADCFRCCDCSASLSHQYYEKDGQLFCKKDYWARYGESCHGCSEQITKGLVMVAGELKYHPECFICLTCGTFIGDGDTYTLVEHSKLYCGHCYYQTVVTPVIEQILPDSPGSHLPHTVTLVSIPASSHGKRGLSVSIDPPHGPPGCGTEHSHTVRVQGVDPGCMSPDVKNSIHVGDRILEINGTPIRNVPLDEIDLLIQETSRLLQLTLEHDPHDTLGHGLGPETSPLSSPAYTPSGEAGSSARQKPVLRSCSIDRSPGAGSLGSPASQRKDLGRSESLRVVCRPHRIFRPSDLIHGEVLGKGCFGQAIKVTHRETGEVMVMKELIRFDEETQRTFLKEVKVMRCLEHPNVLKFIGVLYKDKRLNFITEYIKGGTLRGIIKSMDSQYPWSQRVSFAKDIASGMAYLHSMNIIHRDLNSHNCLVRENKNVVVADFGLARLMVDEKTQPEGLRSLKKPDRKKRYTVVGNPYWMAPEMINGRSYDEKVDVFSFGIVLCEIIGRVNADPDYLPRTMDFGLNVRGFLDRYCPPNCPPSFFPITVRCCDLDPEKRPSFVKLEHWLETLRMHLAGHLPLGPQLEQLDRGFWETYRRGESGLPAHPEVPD

| SMILES | residual activity [1] [%] | residual activity [2] [%] | residual activity [3] [%] | residual activity [4] [%] | residual activity [5] [%] | residual activity [6] [%] | residual activity [7] [%] | residual activity [8] [%] | residual activity [9] [%] | residual activity [10] [%] | residual activity [11] [%] | residual activity [12] [%] | residual activity [13] [%] | residual activity [14] [%] | residual activity [15] [%] | residual activity [16] [%] | residual activity [17] [%] | residual activity [18] [%] | residual activity [19] [%] | residual activity [20] [%] |
| --- | --- | --- | --- | --- | --- | --- | --- | --- | --- | --- | --- | --- | --- | --- | --- | --- | --- | --- | --- | --- |
| Ic1cccc(CSc2nnc(-c3ccncc3)o2)c1 | 95 | 86 | 104 | 102 | 89 | 93 | 84 | 90 | 96 | 73 | 68 | 77 | 65 | 84 | 75 | 96 | 94 | 104 | 95 | 58 |
| Oc1ccc(-c2nc(-c3ccc(F)cc3)c(-c3ccncc3)[nH]2)cc1 | 98 | 101 | 112 | 108 | 93 | 99 | 79 | 69 | 12 | 10 | -2 | 98 | 49 | 101 | 69 | 108 | 99 | 92 | 59 | 61 |
| NC(=O)c1ccc2[nH]c(-c3ccc(Oc4ccc(Cl)cc4)cc3)nc2c1 | 86 | 97 | 115 | 105 | 117 | 97 | 91 | 88 | 93 | 98 | 98 | 84 | 43 | 93 | 55 | 103 | 94 | 83 | 58 | 83 |
| O=C1NC(=O)c2c1c1c3ccccc3[nH]c1c1[nH]c3cc(Br)ccc3c21 | 97 | 97 | 106 | 94 | 96 | 110 | 98 | 110 | 121 | 77 | 67 | 70 | 58 | 99 | 76 | 96 | 100 | 98 | 95 | 79 |
| CC#CC(=O)Nc1cc2c(Nc3ccc(F)c(Cl)c3)ncnc2cn1 | 92 | 96 | 97 | 51 | 59 | 96 | 72 | 103 | 95 | 76 | 61 | 107 | 86 | 100 | 91 | 102 | 98 | 96 | 86 | 105 |
| CCC(=O)Nc1ccc2ncnc(Nc3cccc(Br)c3)c2c1 | 102 | 89 | 107 | 99 | 100 | 94 | 76 | 105 | 89 | 72 | 37 | 95 | 75 | 97 | 76 | 96 | 96 | 50 | 33 | 79 |

— ChEMBL document CHEMBL2218924, “A broad activity screen in support of a chemogenomic map for kinase signalling research and drug discovery” (Biochem J, 2013)
